# Data taken from ChEMBL document CHEMBL1157539, “Thousands of chemical starting points for antimalarial lead identification” (Nature, 2010).
# Several values for one entry are separate records, joined by “and”; a condition that tells them apart may be missing. Equal entries are not always repeated.
# Legend:
# Format in all cases: functional
# [1] = test system: Plasmodium falciparum; assay: GSK_TCMDC: Inhibition of Plasmodium falciparum 3D7 in whole red blood cells, using parasite LDH activity as an index of growth. Test compounds present at 2uM
# [2] = test system: Plasmodium falciparum; assay: GSK_TCMDC: Inhibition of Plasmodium falciparum Dd2 in whole red blood cells, using parasite LDH activity as an index of growth. Test compounds present at 2uM
# [3] = test system: HepG2; assay: GSK_TCMDC: Percent inhibition of human HepG2 cell line. Test compounds present at 10uM.
smiles,measurement,setting,value
O=C(NC1CCC(CN2CCC(c3c[nH]c4ccccc34)CC2)CC1)c1ccc(-c2ccccc2[N+](=O)[O-])o1 (configuration not stated),Inhibition,[1],100%
same,Inhibition,[2],34%
same,Inhibition,[3],24%
CN1CC=C(c2csc3ccc(NC(=O)Nc4ccc(-c5ccncc5)c(Cl)c4)cc23)CC1,Inhibition,[1],100%
same,Inhibition,[2],100%
same,Inhibition,[3],10%
CCOc1ccc(Br)cc1/C=C/C(=O)Nc1ccc2c(c1)C1CCC2N1C.O=C(O)C(F)(F)F (configuration not stated),Inhibition,[1],89%
same,Inhibition,[2],26%
same,Inhibition,[3],60%
O=C(NC1CCC(CN2CCC(c3c[nH]c4ccccc34)CC2)CC1)c1cc2cccc([N+](=O)[O-])c2[nH]1 (configuration not stated),Inhibition,[1],100%
same,Inhibition,[2],100%
same,Inhibition,[3],36%
CC[C@H]1CN2CC[C@H]1C[C@@H]2[C@H](O)c1ccnc2ccc(O)cc12,Inhibition,[1],94%
same,Inhibition,[2],0%
same,Inhibition,[3],0%
CC(Cc1ccc(OCc2ccccc2)cc1)NCC(O)c1cccc(Cl)c1 (configuration not stated),Inhibition,[1],99%
same,Inhibition,[2],99%
same,Inhibition,[3],50%
CC[C@H]1CN2CC[C@@H]1C[C@H]2[C@H](O)c1cc(-c2ccc(F)cc2)nc2ccc(O)cc12.Cl,Inhibition,[1],99%
same,Inhibition,[2],99%
same,Inhibition,[3],25%
CC[C@@]1(O)C(=O)OCc2c1cc1n(c2=O)Cc2c-1nc1cc3c(cc1c2CN1CCOCC1)OCO3.O=C(O)C(F)(F)F,Inhibition,[1],89%
same,Inhibition,[2],80%
same,Inhibition,[3],81%
CNCC(O)c1cc(Cl)c(Cl)cc1C.Cl (configuration not stated),Inhibition,[1],98%
same,Inhibition,[2],88%
same,Inhibition,[3],0%
CCCCCCCCNCC(O)c1ccc(Cl)c(Cl)c1.Cl (configuration not stated),Inhibition,[1],99%
same,Inhibition,[2],87%
same,Inhibition,[3],0%
CO/C(=C\C=C\c1cc2cc(Cl)c(Cl)cc2[nH]1)C(=O)N[C@H]1CN2CCC1CC2,Inhibition,[1],82%
same,Inhibition,[2],36%
same,Inhibition,[3],43%
CC[C@H]1CN2CC[C@H]1C[C@H]2[C@H](O)c1cc(-c2cccc(C)c2)nc2ccc(OC)cc12.Cl,Inhibition,[1],100%
same,Inhibition,[2],100%
same,Inhibition,[3],15%
C[C@H](Cc1ccc(OCCCCCCOc2ccccc2)cc1)NC[C@@H](O)c1cc(Br)no1.Cl,Inhibition,[1],94%
same,Inhibition,[2],70%
same,Inhibition,[3],21%
Cc1ccc(C2(O)CC3CCC(C2)N3C)cc1 (configuration not stated),Inhibition,[1],92%
same,Inhibition,[2],16%
same,Inhibition,[3],0%
COc1ccc(CN2CCN(CCOC(c3ccccc3)c3ccc(Cl)cc3)CC2)c(O)c1 (configuration not stated),Inhibition,[1],99%
same,Inhibition,[2],98%
same,Inhibition,[3],12%
O=C(NC1CCC(CN2CCC(c3c[nH]c4ccccc34)CC2)CC1)c1cc2ccccc2o1 (configuration not stated),Inhibition,[1],94%
same,Inhibition,[2],14%
same,Inhibition,[3],34%
CCCCCc1cc(O)c2c(c1)OC(C)(C)CC2C1=CCN(Cc2ccccc2)CC1 (configuration not stated),Inhibition,[1],99%
same,Inhibition,[2],79%
same,Inhibition,[3],15%
CC(=O)C1(c2ccccc2)CCN(CCC(NC(=O)c2cc(C(F)(F)F)cc(C(F)(F)F)c2)c2ccc(Cl)c(Cl)c2)CC1.Cl (configuration not stated),Inhibition,[1],91%
same,Inhibition,[2],82%
same,Inhibition,[3],9%
N#Cc1c(Cl)cccc1Oc1ccc(S(=O)(=O)N2CCC(CN3CCC(c4c[nH]c5ccccc45)CC3)CC2)cc1,Inhibition,[1],100%
same,Inhibition,[2],67%
same,Inhibition,[3],36%
Cc1csc(NC2=NCCN2)n1.Cl,Inhibition,[1],99%
same,Inhibition,[2],1%
same,Inhibition,[3],10%
Clc1ccc2nccc(N3CCC(CN4CCC(c5c[nH]c6ccccc56)CC4)CC3)c2c1.O=C(O)C(F)(F)F,Inhibition,[1],100%
same,Inhibition,[2],81%
same,Inhibition,[3],46%
COC(=O)c1ccc(CC(C)NCC(O)c2ccc(F)c(Cl)c2)cc1.Cl (configuration not stated),Inhibition,[1],98%
same,Inhibition,[2],78%
same,Inhibition,[3],0%
Cl.N[C@@H](CCN1CCC(c2cccc(O)c2)CC1)Cc1ccc(F)c(F)c1,Inhibition,[1],92%
same,Inhibition,[2],0%
same,Inhibition,[3],25%
OC(CNC12CC3CC(CC(C3)C1)C2)c1cccc(C(F)(F)F)c1 (configuration not stated),Inhibition,[1],97%
same,Inhibition,[2],98%
same,Inhibition,[3],16%
COCC(=O)N(Cc1ccccc1-c1ccc(CNCCc2ccccc2)cc1)C1CCN(Cc2ccccc2)CC1.O=C(O)C(F)(F)F,Inhibition,[1],94%
same,Inhibition,[2],86%
same,Inhibition,[3],39%
CC[C@H]1CN2CC[C@H]1C[C@@H]2[C@@H](OC(=O)c1ccc(Cl)cc1)c1ccnc2ccc(OC)cc12,Inhibition,[1],89%
same,Inhibition,[2],0%
same,Inhibition,[3],0%
NCc1cccc(-c2cccc(CN(C(=O)Nc3ccccc3)C3CCN(Cc4ccccc4)CC3)c2)c1.O=C(O)C(F)(F)F,Inhibition,[1],99%
same,Inhibition,[2],8%
same,Inhibition,[3],3%
FC(F)(F)c1ccc(NC(=S)N2CCC(CN3CCC(c4c[nH]c5ccccc45)CC3)CC2)cc1,Inhibition,[1],100%
same,Inhibition,[2],45%
same,Inhibition,[3],35%
O=[N+]([O-])c1ccc(Oc2c(Cl)cc(S(=O)(=O)N3CCC(CN4CCC(c5c[nH]c6ccccc56)CC4)CC3)cc2Cl)c(Cl)c1,Inhibition,[1],100%
same,Inhibition,[2],83%
same,Inhibition,[3],43%
CC[C@H]1C[N+]2([O-])CC[C@@H]1C[C@H]2[C@H](O)c1cc(-c2ccccc2)nc2ccc(OC)cc12,Inhibition,[1],99%
same,Inhibition,[2],97%
same,Inhibition,[3],0%
CC(=O)N(Cc1cccc(-c2ccc(CNCCc3ccccc3)cc2)c1)C1CCN(Cc2ccccc2)CC1.O=C(O)C(F)(F)F,Inhibition,[1],99%
same,Inhibition,[2],50%
same,Inhibition,[3],32%
COc1ccc(OC)c(C(O)C(C)NCc2cc(Cl)ccc2O)c1.Cl (configuration not stated),Inhibition,[1],97%
same,Inhibition,[2],99%
same,Inhibition,[3],11%
CC[C@H]1CN2CC[C@@H]1C[C@H]2[C@H](O)c1cc(N2CCSCC2)nc2ccc(OC)cc12,Inhibition,[1],99%
same,Inhibition,[2],98%
same,Inhibition,[3],2%
CCCc1cc([C@@H](O)[C@@H]2C[C@@H]3CCN2C[C@@H]3CC)c2ccccc2n1,Inhibition,[1],100%
same,Inhibition,[2],57%
same,Inhibition,[3],9%
CC(Cc1ccc(NC(=O)[C@H](C)NCCc2cccc(Cl)c2)cc1)NCCc1cccc(Cl)c1.Cl (some centres not stated),Inhibition,[1],100%
same,Inhibition,[2],54%
same,Inhibition,[3],99%
COc1ccc(-c2ccccc2)cc1NC(=S)NC1CCC(CN2CCC(c3c[nH]c4ccccc34)CC2)CC1 (configuration not stated),Inhibition,[1],100%
same,Inhibition,[2],98% and 95%
same,Inhibition,[3],27% and 51%
CCCCC1(NC(=O)[C@H](CC(C)C)Nc2ccc(C#N)c3ccccc23)CCCCC1.O=C(O)C(F)(F)F,Inhibition,[1],96%
same,Inhibition,[2],47%
same,Inhibition,[3],37%
Cc1ccc(-n2nc(C)c3c2NC(=O)CSC3c2ccsc2)cc1 (configuration not stated),Inhibition,[1],97%
same,Inhibition,[2],11%
same,Inhibition,[3],0%
O=C(NC1CCC(N2CCC3(CC2)C(=O)NCN3c2ccccc2)CC1)c1cc2ccccc2[nH]1 (configuration not stated),Inhibition,[1],98%
same,Inhibition,[2],40%
same,Inhibition,[3],0%
CCCCCCC(CC)c1cc(O)c2c(c1)OC(C)(C)c1ccncc1-2.Cl (configuration not stated),Inhibition,[1],94%
same,Inhibition,[2],52%
same,Inhibition,[3],0%
COCCNCc1cccc(-c2ccc(CN(C(=O)NC3CCCCC3)C3CCN(Cc4ccccc4)CC3)cc2)c1.O=C(O)C(F)(F)F,Inhibition,[1],100%
same,Inhibition,[2],31%
same,Inhibition,[3],32%
Cc1ccc(CC(C)NCC(O)c2cccc(C(F)(F)F)c2)cc1F.Cl (configuration not stated),Inhibition,[1],97%
same,Inhibition,[2],91%
same,Inhibition,[3],15%
O=C(NC1CCC(CN2CCC(c3c[nH]c4ccccc34)CC2)CC1)c1cc(-c2ccccc2Cl)n(-c2cccc(Cl)c2)n1 (configuration not stated),Inhibition,[1],95%
same,Inhibition,[2],24%
same,Inhibition,[3],58%
CS(=O)(=O)Nc1ccc2[nH]cc(C3CCN(CC4CCC(NC(=O)/C=C/c5ccccc5Cl)CC4)CC3)c2c1 (configuration not stated),Inhibition,[1],96%
same,Inhibition,[2],7%
same,Inhibition,[3],12%
C/C=C1/CN2CC[C@H]1C[C@H]2[C@H](O)c1ccnc2ccc(O)cc12,Inhibition,[1],99%
same,Inhibition,[2],11%
same,Inhibition,[3],0%
S=C(NCCc1ccc(Cl)cc1)N1CCC(CN2CCC(c3c[nH]c4ccccc34)CC2)CC1,Inhibition,[1],90%
same,Inhibition,[2],7%
same,Inhibition,[3],31%
Cc1cc(N)nc2ccc(CNCCc3ccccc3Br)cc12.Cl,Inhibition,[1],100%
same,Inhibition,[2],77%
same,Inhibition,[3],28%
CCCCCCCc1cc(O)c2c(c1)OC(C)(C)c1ccncc1-2.Cl,Inhibition,[1],95%
same,Inhibition,[2],52%
same,Inhibition,[3],0%
FC(F)(F)c1ccc(NC(=S)NC2CCC(CN3CCC(c4c[nH]c5ccccc45)CC3)CC2)cc1 (configuration not stated),Inhibition,[1],100%
same,Inhibition,[2],100% and 99%
same,Inhibition,[3],65% and 92%
COc1c(F)cc(CC(C)NCC(O)c2cccc(Cl)c2)cc1F.Cl (configuration not stated),Inhibition,[1],93%
same,Inhibition,[2],86%
same,Inhibition,[3],0%
CC[C@H]1CN2CC[C@H]1C[C@H]2[C@H](O)c1cc(Cl)nc2ccc(OC)cc12,Inhibition,[1],100%
same,Inhibition,[2],92%
same,Inhibition,[3],0%
CCc1ccc(CN2CCC(CN(C(=O)c3ccccc3)c3ccc(Cl)cc3)CC2)cc1,Inhibition,[1],96%
same,Inhibition,[2],95%
same,Inhibition,[3],12%
Cc1ccc(CC(C)NCC(O)c2cccc(C#N)c2)cc1 (configuration not stated),Inhibition,[1],94%
same,Inhibition,[2],86%
same,Inhibition,[3],2%
CCCCCc1cc(O)c2c(c1)OC(C)(C)CC2C1=CCN(Cc2cccnc2)CC1.Cl.O (configuration not stated),Inhibition,[1],97%
same,Inhibition,[2],97%
same,Inhibition,[3],15%
CCN(CC)CCN1C(=O)C(O)(c2ccccc2Cl)c2c1cc(C(N)=O)cc2C(F)(F)F.Cl (configuration not stated),Inhibition,[1],100%
same,Inhibition,[2],86%
same,Inhibition,[3],16%
Cc1ccc2c(C3=CCN(CCCCC4(C)C(=O)Nc5ccccc54)CC3)c(C)[nH]c2c1 (configuration not stated),Inhibition,[1],95%
same,Inhibition,[2],91%
same,Inhibition,[3],9%
S=C(Nc1ccc2c(c1)OCCO2)NC1CCC(CN2CCC(c3c[nH]c4ccccc34)CC2)CC1 (configuration not stated),Inhibition,[1],96% and 92%
same,Inhibition,[2],1% and 7%
same,Inhibition,[3],31% and 32%
Br.COc1ccc(CC(C)NCC(O)c2cccc(C(F)(F)F)c2)cc1F (configuration not stated),Inhibition,[1],91%
same,Inhibition,[2],65%
same,Inhibition,[3],0%
CC[C@H]1CN2CC[C@@H]1C[C@H]2[C@H](O)c1cc(-c2cc(Cl)cc(Cl)c2)nc2ccc(OC)cc12,Inhibition,[1],99%
same,Inhibition,[2],97%
same,Inhibition,[3],0%
